# Inconclusive results are not listed. Activity calls are given as the source filed them. Rule for the calls, unless noted: active = hit-call score of the fitted dose curve at least 0.9, where 1 is the maximum; inactive = score below 0.9.
# How the values were obtained:
# [1] = CCTE_Deisenroth_DEVTOX-GLR_legacy_CellCount: (Legacy) Viability Assessment in CCTE's DevTox GLR-Endo Assay, Deisenroth Lab (AID 2284331); conditions: actives raise or lower the signal
# How it was run: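 Nuclei count by fluorescence high-content imaging (5 fields/well) after 48 h differentiation of RUES2-GLR cells. Two exposures, 24 h apart; 1 nM - 200 uM series; n=4. Bidirectional fit vs DMSO.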
# IYD (gene 389434) = assay: CCTE_GLTED_hIYD: CCTE's human Iodotyrosine Deiodinase (xIYD) Inhibition Assay, Great Lakes Toxicology and Ecology Division (GLTED) Lab (AID 2284317; active = hit-call score of the fitted dose curve at least 0.9, where 1 is the maximum;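 note: cell-free human IYD enzyme made in baculovirus insect cells; iodide freed from monoiodotyrosine measured by cerium arsenite color change at 420 nm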)
# How it was run: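 Cell-free; baculovirus/insect-cell hIYD + MIT substrate + chemical, 3 h. Dowex column cleanup, then Ce4+/As3+ Sandell-Kolthoff read at A420 nm. Triplicate plates; normalized to 3-nitro-L-tyrosine (positive) and DMSO/NaOH (solvent).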
# [2] = CCTE_Mundy_HCI_iCellGluta_NOG_NeuriteLength: CCTE's Neurite Outgrowth Assay in iCellGluta cells for Neurite Length, Mundy Lab (AID 2284318; active = hit-call score of the fitted dose curve at least 0.9, where 1 is the maximum)
# How it was run: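 Automated high-content imaging of betaIII-tubulin (Alexa Fluor-488) and Hoechst-stained cells gave neurite length, normalized to the DMSO baseline.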
# TTR (gene 7276) = assay: CCTE_GLTED_hTTR_0.5uM: CCTE's human Transthyretin (hTTR) Inhibition Assay, with 0.5uM TTR, Great Lakes Toxicology and Ecology Division (GLTED) Lab (AID 2284320)
# How it was run: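 Probe (ANSA) displacement from 0.5 uM human transthyretin was followed by fluorescence (ex 380, em 475) after a 2 h incubation with chemical. Activity was scored as signal loss and fitted positively relative to DMSO.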
# [3] = IUF_NPC2-5_cytotoxicity_120hr: Cytotoxicity Assessment at 120 hours in the Leibniz Research Institute for Environmental Medicine (IUF) Neural Progenitor Cell Migration and Differentiation Assay (NPC2-5) (AID 2284307; active = hit-call score of the fitted dose curve at least 0.9, where 1 is the maximum;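 for AC50: LDH released into supernatant as membrane damage marker via resorufin fluorescence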)
# How it was run: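 Sphere plating starts differentiation and exposure together at day 0. Compound solution is half-replaced on day 3. At 120 h, medium supernatant is taken for an LDH membrane-integrity read based on resazurin reduction to resorufin fluorescence.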
# [4] = IUF_NPC2-5_cell_number_120hr: Cell Number Assessment at 120 hours in the Leibniz Research Institute for Environmental Medicine (IUF) Neural Progenitor Cell Migration and Differentiation Assay (NPC2-5) (AID 2284308);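 note: count of Hoechst-stained nuclei in migration zone around plated human neural progenitor spheres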
# How it was run: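 hNPC spheres, one per well, PDL/laminin, N2 medium, 37C, 5% CO2. Dosing day 0 → half-medium change with fresh compound day 3 → fix 120 h. Readout: Hoechst+ nuclei count, migration area; 7 concentrations plus solvent control.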
# [5] = VALA_TUBHUV_Agonist_CellCount: Viability Assessment in the VALA Sciences human Umbilical Vein Endothelial Tubule Formation (TUBHUV) Agonism Assay (AID 2284309; active = hit-call score of the fitted dose curve at least 0.9, where 1 is the maximum)
# How it was run: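 Viability endpoint by fluorescent imaging of fixed nuclear/CD31-stained HUVEC–HDF co-cultures. Readout is cell count, fitted upward against 0.1% DMSO. Compound exposure was 72 h in 10 ng/ml VEGF, after 3-day co-culture priming.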
# [6] = VALA_TUBIPS_Agonist_TubuleLength: VALA Sciences human iPS-derived Endothelial Tubule Formation (TUBIPS) Agonism Assay (AID 2284311; active = hit-call score of the fitted dose curve at least 0.9, where 1 is the maximum)
# How it was run: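 Agonist-mode readout is the gain in imaged tubule length versus DMSO baseline. It was measured by fluorescence high-content imaging 72 h after dosing human iPSC-derived endothelial cells.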
# [7] = IUF_NPC2-5_viability_120hr: Viability Assessment at 120 hours in the Leibniz Research Institute for Environmental Medicine (IUF) Neural Progenitor Cell Migration and Differentiation Assay (NPC2-5) (AID 2284312)
# How it was run: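 Alamar blue resorufin fluorescence read after 5 days of differentiation, with compound present from day 0 and replenished at day 3. Primary hNPC spheres on laminin-coated plates, 37C; seven concentrations plus solvent control, fitted against DMSO.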
# [8] = VALA_TUBIPS_Antagonist_TubuleLength: VALA Sciences human iPS-derived Endothelial Tubule Formation (TUBIPS) Antagonist Assay (AID 2284313; active = hit-call score of the fitted dose curve at least 0.9, where 1 is the maximum)
# How it was run: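 Tubule length was quantified by high-content imaging of CD31- and nuclear-stained cells, with 0.1% DMSO as neutral and 100 uM suramin as inhibition control. Compounds were applied for 3 days, in 10 ng/ml VEGF, to cultures pre-grown 3 days.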
# [9] = VALA_MIGHUV2_WoundArea: VALA Sciences human Umbilical Vein Endothelial Cell Migration (MIGHUV) Assay, Area of Scratch Wound after Recovery (AID 2284316; active = hit-call score of the fitted dose curve at least 0.9, where 1 is the maximum)
# How it was run: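 Wound-area endpoint read by fluorescence imaging of Hoechst-stained nuclei after a 24 h recovery period following scratch of HUVEC monolayers (9000 cells/well). Chemicals dosed within 30 min post-scratch, triplicate 6-point series, 0.1% DMSO vehicle; Cytochalasin D positive control.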
# [10] = IUF_NPC1_cytotoxicity_72hr: Cytotoxicity Assessment at 72 hours in the Leibniz Research Institute for Environmental Medicine (IUF) Neural Progenitor Cell Proliferation Assay (NPC1) (AID 2284332; active = hit-call score of the fitted dose curve at least 0.9, where 1 is the maximum;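 note: rising LDH signal means more cytotoxicity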)
# How it was run: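 LDH in supernatant, resazurin→resorufin fluorescence (RFU), 72 h exposure, no re-dosing. Cells: primary hNPC spheres, one per well, EGF+FGF medium, 37C/5% CO2, pH 7.2-7.6. Fit: positive direction vs baseline and dynamic range.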
# [11] = VALA_TUBIPS_Antagonist_CellCount: Viability Assessment in the VALA Sciences human iPS-derived Endothelial Tubule Formation (TUBIPS) Antagonism Assay (AID 2284335; active = hit-call score of the fitted dose curve at least 0.9, where 1 is the maximum)
# [12] = VALA_MIGHUV1_ScratchOnly_WoundArea: VALA Sciences human Umbilical Vein Endothelial Cell Migration (MIGHUV) Assay, Area of Scratch Wound Inhibited Recovery (AID 2284336; active = hit-call score of the fitted dose curve at least 0.9, where 1 is the maximum)
# How it was run: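 Wound area remaining after 24 h recovery imaged by Hoechst nuclear fluorescence in scratched HUVEC cultures, chemicals added within 30 min of scratching across a 6-point series. Gain of signal fitted against 0.1% DMSO; cytochalasin D positive control.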
# [13] = VALA_TUBHUV_Agonist_TubuleLength: VALA Sciences human Umbilical Vein Endothelial Tubule Formation (TUBHUV) Agonism Assay (AID 2284337; active = hit-call score of the fitted dose curve at least 0.9, where 1 is the maximum)
# How it was run: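 Tubule length quantified by CD31 immunofluorescence imaging after fixation. HUVEC-HDF co-cultures (1:3) pre-grown 3 days with 10 ng/ml VEGF, then dosed 3 days in VEGF medium; 0.1 % DMSO vehicle baseline.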
# [14] = CCTE_Deisenroth_5AR_NBTE_acceptor: CCTE's 5alpha-reductase NanoBRET Target Engagement Assay - Autofluorescence Screen, Deisenroth Lab (AID 2284321); conditions: actives raise or lower the signal;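 note: compound fluorescence in the acceptor channel under 460 nm excitation flags autofluorescence artifacts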
# How it was run: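 Acceptor fluorescence intensity was read as an artifact-detection endpoint. Test chemicals at an assumed nominal 100 uM were excited at 460 nm across three independent runs. Activity was fitted bidirectionally against DMSO.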
# SRD5A2 (gene 6716) = assay: CCTE_Deisenroth_5AR_NBTE_ratio: CCTE's 5alpha-reductase NanoBRET Target Engagement Assay - Ratio, Deisenroth Lab (AID 2284322); conditions: actives raise or lower the signal
# How it was run: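 SRD5A2-NanoLuc HEK293T; cmpd 10 nM-29.9 uM, 3 h preinc + testosterone tracer 2 h; NanoBRET ratio 650/460; bidirectional fit vs DMSO.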
# [15] = TAMU_PeakParms_SingleDonor1434_Asystole: Texas A&M University (TAMU) 1.5-hr Human Induced Pluripotent Stem Cell (iPSC)-derived Cardiomyocytes Calcium (Ca+2) Flux Assay for Cardiotoxicity: Asystole (quiescence of beating) (AID 2284328; active = hit-call score of the fitted dose curve at least 0.9, where 1 is the maximum)
# How it was run: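 Average Ca2+-flux peak frequency (beats/s) was recorded in single-donor iPSC-derived cardiomyocytes after 90 min exposure (0.2–100 uM final, 0.5% DMSO). Asystole POD set as EC95 against DMSO, no preprocessing.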
# [16] = test system: Brachyury (BRA) Protein Expression, Deisenroth Lab, TBXT (gene 6862); assay: CCTE_Deisenroth_DEVTOX-GLR_legacy_Bra: (Legacy) CCTE's DevTox GLR-Endo Assay Evaluation of Brachyury (BRA) Protein Expression, Deisenroth Lab (AID 2284329)
# How it was run: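 Percent Bra-positive cells, scored by high-content imaging against a threshold of 5x BMAD over the undifferentiated control median, with the 0.2% DMSO median subtracted. RUES2-GLR cultures were dosed twice at 24 h intervals across a 48 h differentiation, at 1 nM–200 uM in ten steps, with n=4 replicates.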
# [17] = CCTE_Deisenroth_5AR_NBTE_donor: CCTE's 5alpha-reductase NanoBRET Target Engagement Assay […], Deisenroth Lab (AID 2284319); conditions: actives raise or lower the signal
# How it was run: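 Donor NanoLuc luminescence at 460-20 nm is the read-out, serving artifact detection. Transiently expressed SRD5A2-NanoLuc in HEK293T; 5 h total chemical exposure, testosterone tracer added for the final 2 h; fitting bidirectional relative to DMSO baseline.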
structure (smiles),measurement,setting,value
CN(Cc1cnc2nc(N)nc(N)c2n1)c1ccc(C(=O)N[C@@H](CCC(=O)O)C(=O)O)cc1,AC50,[1],0.359 µM (active)
O=P(O)(O)CCC(F)(F)C(F)(F)C(F)(F)C(F)(F)C(F)(F)C(F)(F)C(F)(F)C(F)(F)F,outcome,IYD (gene 389434),inactive
same,outcome,[2],inactive
same,AC50,TTR (gene 7276),2.24 µM (active)
O=C(O)CCC(F)(F)C(F)(F)C(F)(F)C(F)(F)C(F)(F)F,AC50,TTR (gene 7276),3.12 µM (active)
O=C(CCCN1CCC(O)(c2ccc(Cl)cc2)CC1)c1ccc(F)cc1,AC50,[3],1.98 µM (active)
same,outcome,[4],inactive
same,outcome,[5],inactive
same,outcome,[6],inactive
same,outcome,[7],inactive
same,outcome,[8],inactive
same,outcome,[9],inactive
same,outcome,[10],inactive
same,outcome,[11],inactive
same,outcome,[12],inactive
same,outcome,[13],inactive
NC(=NCCCCCCN=C(N)/N=C(\N)Nc1ccc(Cl)cc1)/N=C(\N)Nc1ccc(Cl)cc1,AC50,IYD (gene 389434),54.7 µM (active)
same,AC50,[14],50 µM (active)
same,AC50,SRD5A2 (gene 6716),81 µM (active)
OCC(F)(F)C(F)(F)C(F)(F)C(F)(F)C(F)(F)C(F)(F)C(F)(F)C(F)(F)C(F)(F)C(F)(F)C(F)(F)F,outcome,[2],inactive
CN(C)CCOC(c1ccccc1)c1ccccc1,AC50,[1],63.9 µM (active)
O=C1NS(=O)(=O)c2ccccc21,outcome,[3],inactive
same,outcome,[4],inactive
same,outcome,[7],inactive
same,outcome,[2],inactive
same,outcome,[15],inactive
same,outcome,[16],inactive
same,outcome,[1],inactive
same,outcome,[10],inactive
CCCCc1oc2ccccc2c1C(=O)c1cc(I)c(OCCN(CC)CC)c(I)c1,outcome,[17],inactive
same,outcome,[14],inactive
same,outcome,SRD5A2 (gene 6716),inactive
same,AC50,[16],19.8 µM (active)
same,AC50,[1],18.2 µM (active)
COc1cc([N+](=O)[O-])ccc1N,outcome,[17],inactive
same,outcome,[14],inactive
same,AC50,SRD5A2 (gene 6716),50 µM (active)
O=C1OC2(c3ccccc31)c1cc(I)c(O)c(I)c1Oc1c2cc(I)c(O)c1I,AC50,[17],2.23 µM (active)
same,AC50,[14],1.79 µM (active)
same,AC50,SRD5A2 (gene 6716),6 µM (active)
